Screening data: PubChem BioAssay, The Scripps Research Institute Molecular Screening Center
Shown are actives, neighbours in structure and some others; about 3.5% of the full set was active somewhere.
TEAD-YAP block = TEAD-YAP interaction inhibition, primary screen, TEAD-YAP interaction inhibitor project, luminescence, HEK-TIYL cells; AID 1259422, 2018; inhibition, % at 9.12 µM; TEAD-Gal4/YAP UAS-luciferase luminescence; 640,000 compounds, 1.4% hits; in the data active = inhibition above about 32%
MITF primary = MITF inhibitors, primary screen, biochemical, AlphaScreen, human; Microphthalmia-associated transcription factor (Homo sapiens), O75030; AlphaScreen MITF homodimerization, bead proximity signal; inhibition, % at 2.6 µM; 650,000 compounds, 0.91% hits; AID 1259374, 2018; in the data active = inhibition above about 50%
FBW7 activator = FBW7 E3 ligase activators, primary screen, biochemical, AlphaScreen, human; normalized activity (activation), % at 26.1 µM; F-box/WD repeat-containing protein 7 (Homo sapiens), Q969H0; 650,000 compounds, 0.13% hits; AlphaScreen FBW7–phospho-cyclin E peptide binding, activator screen; in the data active = normalized activity above about 1.9%;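 also: purified mutant Fbw7 with reduced substrate affinity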
Target sequence (Q969H0 whole entry, looked up): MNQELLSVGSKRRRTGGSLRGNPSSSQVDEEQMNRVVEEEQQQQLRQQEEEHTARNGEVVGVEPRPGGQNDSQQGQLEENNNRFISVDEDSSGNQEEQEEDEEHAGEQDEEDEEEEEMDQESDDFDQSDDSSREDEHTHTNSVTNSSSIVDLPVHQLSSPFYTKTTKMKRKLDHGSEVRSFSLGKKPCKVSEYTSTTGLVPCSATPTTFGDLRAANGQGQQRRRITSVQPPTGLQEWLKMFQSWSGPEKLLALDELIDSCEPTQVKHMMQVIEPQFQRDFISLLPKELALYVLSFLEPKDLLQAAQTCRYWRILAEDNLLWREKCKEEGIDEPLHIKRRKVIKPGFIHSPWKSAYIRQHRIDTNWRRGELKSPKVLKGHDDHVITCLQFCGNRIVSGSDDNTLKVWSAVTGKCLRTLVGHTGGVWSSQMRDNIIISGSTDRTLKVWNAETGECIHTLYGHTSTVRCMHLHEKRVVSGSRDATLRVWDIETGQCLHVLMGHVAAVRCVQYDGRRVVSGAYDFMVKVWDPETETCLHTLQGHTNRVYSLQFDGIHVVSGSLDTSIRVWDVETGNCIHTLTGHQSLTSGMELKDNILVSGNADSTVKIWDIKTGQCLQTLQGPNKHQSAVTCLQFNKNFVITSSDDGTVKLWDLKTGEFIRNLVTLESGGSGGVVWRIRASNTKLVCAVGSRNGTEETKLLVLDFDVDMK
GPR151 activ = activators of human GPR151, primary screen, cell-based, PathHunter beta-arrestin, luminescence; PathHunter beta-arrestin GPR151 cells; activation, % at 11.2 µM; 650,000 compounds, 1% hits; G-protein coupled receptor 151 (Homo sapiens), Q8TDV0; in the data active = activation above about 4.9%
GPR151 conf act = GPR151 activators, triplicate retest, confirmation, cell-based, PathHunter beta-arrestin, luminescence; shares compounds with GPR151 activ; GPR151 PathHunter beta-arrestin cells, 90 min; % of EA-reagent control over plate median; activation, % at 11.2 µM; 6,700 tested, under 10 active;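 active = mean percent activation across replicates above the confirmation screen cutoff of 4.91%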
GPR119 counter = GPR119 activators in beta-arrestin cells, counter-screen for GPR151 activator project, cell-based, PathHunter beta-arrestin, luminescence, triplicate | shares compounds with GPR151 activ | 90 min; 0 = compound-well median, 100 = enzyme-acceptor control | activation, % at 11.2 µM | 6,700 compounds, 0.3% hits | AID 1508611, 2020;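 active = mean percent activation in the counterscreen above 29.09%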;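 also: counterscreen on off-target GPR119 to flag nonselective hits from the GPR151 activator screen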
Large screens that a line does not name were inactive (follow-up assays come after a bar, where shown).

CC(C)OCCCNC(=O)CC1C(=O)NCCN1C (configuration not stated)	GPR151 activ 5.8 | GPR151 conf act inactive | GPR119 counter inactive
Cc1cccc(CN2CCN(CC(=O)NCCC3=CCCCC3)C2=O)c1	none
Nc1c(C(=O)c2ccc(Cl)cc2)sc2nc3c(cc12)CCCC3	none
COc1cc(CN2CCN(C/C=C/c3ccccc3)CC2)c([N+](=O)[O-])cc1OC	none
COc1ccc(CCN2C(=O)CCC2CCNCc2cccc(C(F)(F)F)c2)cc1 (configuration not stated)	GPR151 activ 12 | GPR151 conf act inactive | GPR119 counter inactive
O=C(COC(=O)c1ccc(F)c(S(=O)(=O)N2CCOCC2)c1)c1ccccc1	GPR151 activ 6.1 | GPR151 conf act inactive | GPR119 counter inactive
OCCSc1ncnc2sc3c(c12)CCC3	none
COc1cc2cc(C#N)c(SCC(=O)N3CCOCC3)nc2cc1OC	none
Fc1ccccc1CN1CCN(C2CCCC2)CC1	none
CSc1ncc(CN2CCCC(N3CCN(c4ccccc4)CC3)C2)cn1 (configuration not stated)	GPR151 activ 8.8 | GPR151 conf act inactive | GPR119 counter inactive
CCCCCNC(=O)c1c(O)c2c([nH]c1=O)CCCC2	GPR151 activ 18 | GPR151 conf act inactive | GPR119 counter inactive
CC12CCC(C(=O)N(c3ccccc3)C1=O)C2(C)C (configuration not stated)	none
O=C(CSc1nc(Nc2ccc3c(c2)OCO3)c2ccccc2n1)c1ccccc1	GPR151 activ 5.3 | GPR151 conf act inactive | GPR119 counter inactive
O=S(=O)(c1ccc(S(=O)(=O)n2cnc3ccccc32)cc1)N1CCCC1	GPR151 activ 6.0 | GPR151 conf act inactive | GPR119 counter inactive
COc1cc(C(=O)Nc2ccc(O)cc2)cc(OC)c1OC	none
Cc1cccc(CS(=O)(=O)CC2Nc3ccc(C(=O)N4CCN(c5cccc(C(F)(F)F)c5)CC4)cc3NC2=O)c1 (configuration not stated)	GPR151 activ 5.2 | GPR151 conf act inactive | GPR119 counter inactive
CC(CCc1ccccc1)NC(=O)Cn1nc(Cc2ccncc2)c2ccccc2c1=O (configuration not stated)	GPR151 activ 5.8 | GPR151 conf act inactive | GPR119 counter inactive
CCN(CC)c1ccc(/C=N/NC(=O)COc2ccccc2)c(O)c1	GPR151 activ 8.1 | GPR151 conf act inactive | GPR119 counter inactive
CCN(CC)CCn1c(-c2ccc(Cl)cc2)cn2c3ccccc3nc12	none
O=C1NC(NS(=O)(=O)c2ccccc2)(C(F)(F)F)C(=O)N1c1ccc(Cl)cc1 (configuration not stated)	GPR151 activ 5.9 | GPR151 conf act inactive | GPR119 counter inactive
Cc1ccc(C2=N/C(=C\c3ccc(Cl)cc3)C(=O)N2)cc1	none
COc1ccc2c(C)nc(N3CCC(NCCc4ccc(C)cc4)CC3)nc2c1	none
O=C(NC1CCCCCC1)c1cc(Sc2ccc(F)cc2)nc2ccccc12	none
CCOC(=O)CCn1cc(/C=C(\C#N)C(N)=O)c(-c2ccccc2)n1	none
COc1ccc(-n2nc(C(=O)NCC(=O)Nc3ccc(OC)c(OC)c3)c3ccccc3c2=O)cc1	none
COc1ccc(-c2noc(N3CCN(c4ccc(C)cc4)C(C)C3)n2)cc1 (configuration not stated)	GPR151 activ 5.0 | GPR151 conf act inactive | GPR119 counter inactive
O=C(Nc1ccccc1Cl)c1csc(-n2cccc2)n1	GPR151 activ 5.7 | GPR151 conf act inactive | GPR119 counter inactive
CCCCNC(=O)CSc1nc(Nc2ccc3c(c2)OCO3)c2ccccc2n1	none
COc1ccc(C(=O)Oc2ccc(/C=C/c3ccncc3)cc2)cc1OC	TEAD-YAP block 57.2, GPR151 activ 5.2 | GPR151 conf act inactive | GPR119 counter inactive
CCOc1cc(C2CC(=O)NC3=C2C(=O)C(C(=O)OC)C(C)C3)cc(Cl)c1O (configuration not stated)	GPR151 activ 8.3 | GPR151 conf act inactive | GPR119 counter inactive
Cc1cc(NC(=O)NC(=O)c2cccc(Cl)c2)n[nH]1	none
CCN(CC)c1ccc(C(=O)Nc2sc3c(c2C#N)CCCCC3)cc1	GPR151 activ 5.1 | GPR151 conf act inactive | GPR119 counter inactive
CN1CCN(c2c(F)cc3c(=O)c(C(=O)O)cn4c3c2OCN4C)CC1	none
N/C(=N\OC(=O)CCCN1C(=O)c2ccccc2C1=O)c1ccccn1	GPR151 activ 5.3 | GPR151 conf act inactive | GPR119 counter inactive
CCC(=O)N1CCN=C1SCc1cccc(C)c1	GPR151 activ 7.1 | GPR151 conf act inactive | GPR119 counter inactive
Cc1cc(C)c2sc(NC(=O)CCC3CCCC3)nc2n1	GPR151 activ 5.3 | GPR151 conf act inactive | GPR119 counter inactive
CC(C)CCN(Cc1cc([N+](=O)[O-])cc2c1OCOC2)S(=O)(=O)c1ccccc1F	none
O=C(O)CC1S/C(=N/N=C/c2ccc(O)cc2)NC1=O (configuration not stated)	none
O=C(N/N=C/c1cc(Cl)ccc1O)c1ccco1	none
O=C(Nc1cc2cc([N+](=O)[O-])ccc2oc1=O)c1cccc([N+](=O)[O-])c1	none
COc1cccc(C(=O)COC(=O)c2cccc(NC(=O)c3ccccc3)c2)c1	GPR151 activ 6.1 | GPR151 conf act inactive | GPR119 counter inactive
C[C@@H](C(=O)NCc1ccc(Cl)cc1)N1C(=O)C2CC=CCC2C1=O (some centres not stated)	none
COc1ccc(-c2csc(N(C)C(=O)c3cccc(F)c3)n2)cc1	none
C=CCn1cnc2c(nnn2-c2ccc(OC)c(OC)c2)c1=O	GPR151 activ 7.9 | GPR151 conf act inactive | GPR119 counter inactive
COc1cc(C(=O)OCC(=O)N2CCC(C(N)=O)CC2)ccc1OC(F)F	none
CCC(=O)c1ccc(OCC(O)CN2CCN(c3ccccc3OC)CC2)cc1 (configuration not stated)	none
O=C(c1cc(Cc2ccccc2)no1)N1CCSCC1	none
C=CCn1c(CCNC(=O)C(C)C)nc2ccccc21	GPR151 activ 7.0 | GPR151 conf act inactive | GPR119 counter inactive
CCOC(=O)CSc1nc2ccc(NC(=O)CSCC(=O)Nc3ccccc3)cc2s1	GPR151 activ 4.9 | GPR151 conf act inactive | GPR119 counter inactive
COc1ccc(C)cc1N(CC(=O)NCCC(C)C)C(=O)c1snc(C(N)=O)c1N	GPR151 activ 11 | GPR151 conf act inactive | GPR119 counter inactive
